# Source: PubChem BioAssay
# Results filed as inconclusive are left out. The source made the active and inactive calls.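 Rule for the calls, unless noted: active = compounds that lower survival of HCT116 colon cancer cells in the luminescence readout, no numeric limit stated; inactive = the rest.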 Starred links: 1 amine or outer side, 2 acyl side, 3 side chain; linkers in the order of their positions; H or OH if unused. Positions of bridges follow the written chain, without caps; N, C: chain ends. Non-standard residues stand in square brackets, D forms with d. Residues, ends and D or L forms follow the SMILES beside them. Chains are numbered I, II in the order given. Actinocin(9to1) = Cc1c2oc3c(C)ccc(C(=O)[*:1])c3nc-2c(C(=O)[*:2])c(N)c1=O; NMeV = CN[C@H](C(=O)O)C(C)C; Sar = CNCC(=O)O
# What was measured:
# [1] = stimulators of insulin release from INS-1E, primary screen, cell-based, 5 mM glucose, NPC library (AID 1117329;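 active = compound raises insulin release from rat beta cells at 5 mM glucose, no numeric limit stated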); details: rat INS-1E insulin secretion, at 10 µM, stronger effect = higher value
# [2] = growth inhibition of GSK3B-pretreated HCT116 cells – cell-based, CellTiter-Glo, 0.2 to 20 µM (AID 1117336;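 active = compounds lowering colon cancer cell viability after pretreatment blocking the GSK3B kinase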); details: HCT116 viability after GSK3B inhibitor, at 20 µM, stronger effect = higher value
# [3] = inhibition of endothelial tube formation, primary screen, imaging, VEGF stimulated, CD31 staining, tube area, NPC library (AID 1117340;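 active = compound that reduces growth-factor-driven endothelial tube area in a mixed cell culture, no cutoff stated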); details: VEGF-stimulated ADSC/ECFC co-culture, at 10 µM, stronger effect = higher value
# [4] = glucagon-like peptide 1 release enhancers, primary assay, NCI-H716 cell line, NPC library (AID 1117341;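 active = compound raises GLP1 secretion from the human gut endocrine cells, with no numeric limit stated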); details: NCI-H716 cells, at 10 µM, stronger effect = higher value
# [5] = HCT116 colon cancer cell growth inhibition, primary screen, CellTiter-Glo luminescence, NPC library (AID 1117342); details: at 20 µM (top of the series)
# [6] = CellTiter-Glo luminescent readout of SW480 viability loss, NPC library primary (AID 1117343;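 active = compounds that lower viability of the colon cancer cells in the luminescence readout, with no numeric limit stated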); details: CellTiter-Glo luminescence; at 20 µM (top of the series)
# [7] = decreased DLD-1 cellular survival, CellTiter-Glo luminescent readout, NPC compound collection, primary HTS (AID 1117346;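 active = compounds that lower survival of DLD-1 colon cancer cells in the luminescence readout, no cutoff given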); details: DLD-1 viability, CellTiter-Glo luminescence; at 20 µM (top of the series)
# [8] = target: 6-phosphogluconate dehydrogenase, decarboxylating (Homo sapiens) (UniProt P52209); assay: 6PGD enzyme inhibitors, primary screen, biochemical, human, recombinant enzyme, NADPH absorbance (AID 1159550;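 active = at least 20% inhibition of 6-phosphogluconate dehydrogenase activity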); details: recombinant 6PGD, NADPH absorbance 341 nm; at 10 µM; stronger effect = higher value
# [9] = differential killing of epithelial or mesenchymal cells, primary screen, imaging, PC-3E GFP, TEM4-18 mCherry, co-culture (AID 1345086;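 active = compounds killing one labelled cell type while sparing the other, by normalised counts and ratio limits, not self-fluorescent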;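 for all read-outs here: cells exposed to compound for 72 h before imaging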;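 for red/green cell ratio (normalised): normalised mesenchymal count divided by normalised epithelial count so high means epithelial killing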); details: imaging cell counts, at 1 µM; for red/green cell ratio (normalised): actives lie on both sides, counts scaled to control wells, 1 = unselective
# [10] = modulation of C. elegans fzo-1 (AID 1259413; call rule not given here;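 note: fzo-1 mutant C. elegans worms in liquid wells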); details: C. elegans fzo-1 modulator screen, mean read-out; stronger effect = higher value
# [11] = growth inhibition of DIPG glioma cells, dose response, cell-based, SU-DIPG-XIII, MIPE4.0, CellTiter-Glo, qHTS (AID 1347061; cut-off not given, nearly all actives have AC50 up to about 37 µM;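 note: cells exposed to compound for 48 hours before readout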); details: SU-DIPG-XIII viability, CellTiter-Glo ATP luminescence
# [12] = growth inhibition of DIPG glioma cells, dose response, cell-based, JHH-DIPG-1, MIPE4.0, CellTiter-Glo, qHTS (AID 1347062; cut-off not given, nearly all actives have AC50 up to about 27 µM;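 for AC50: cells exposed to compound for two days before readout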); details: JHH-DIPG-1 viability, CellTiter-Glo ATP luminescence
# [13] = growth inhibition of DIPG glioma cells, dose response, cell-based, SU-DIPG-IV, MIPE4.0, CellTiter-Glo, qHTS (AID 1347063; cut-off not given, nearly all actives have AC50 up to about 30 µM;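 note: compound exposure lasted 48 hours before the viability readout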); details: SU-DIPG-IV viability, CellTiter-Glo ATP luminescence
# [14] = growth inhibition of DIPG glioma cells, dose response, cell-based, SU-DIPG-XVII, MIPE5.0, CellTiter-Glo, qHTS (AID 1347060; cut-off not given, nearly all actives have AC50 up to about 26 µM;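 note: cells exposed to compound for 48 hours before viability readout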); details: SU-DIPG-XVII viability, CellTiter-Glo ATP luminescence
# [15] = measured here: epithelial PC-3E GFP cell survival
# [16] = measured here: mesenchymal TEM4-18 mCherry cell survival
# 6-phosphogluconate dehydrogenase, decarboxylating (Homo sapiens), sequence (P52209 whole entry, looked up): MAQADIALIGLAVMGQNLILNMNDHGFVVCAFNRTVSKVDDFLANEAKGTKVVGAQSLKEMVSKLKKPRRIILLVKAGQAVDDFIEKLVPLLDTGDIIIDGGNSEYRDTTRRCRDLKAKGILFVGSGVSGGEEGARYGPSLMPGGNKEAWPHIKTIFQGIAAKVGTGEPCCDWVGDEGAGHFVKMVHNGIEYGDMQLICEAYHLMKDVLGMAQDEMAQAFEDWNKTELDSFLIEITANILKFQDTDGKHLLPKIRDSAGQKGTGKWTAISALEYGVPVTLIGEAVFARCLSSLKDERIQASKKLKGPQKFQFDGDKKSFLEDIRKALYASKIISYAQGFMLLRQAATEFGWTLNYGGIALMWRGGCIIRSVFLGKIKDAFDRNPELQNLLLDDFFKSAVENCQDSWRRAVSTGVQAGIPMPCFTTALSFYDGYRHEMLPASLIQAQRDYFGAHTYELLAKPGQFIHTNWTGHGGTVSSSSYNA
SMILES,insulin secretion stimulation [1],viability decrease [2],tube area decrease [3],GLP1 secretion stimulation [4],inhibition of viability [5],viability decrease (inhibition) [6],viability decrease (inhibition) [7],inhibition [8],red/green cell ratio (normalised) [9],"normalised cell number [9, 15]","normalised cell number [9, 16]",mean signal [10],AC50 [11],AC50 [12],AC50 [13],AC50 [14],outcome [11],outcome [12],outcome [13]
CC[N+](C)(C)Cc1ccccc1Br,2.5% (inactive),-18.7% (inactive),10% (inactive),-3% (inactive),27.2% (inactive),-1.6% (active),10.8% (inactive),-1.68% (inactive),,,,,,,,,,,
CCOC(=O)n1ccn(C)c1=S,0.6% (inactive),-40.3% (inactive),10.6% (inactive),0.3% (inactive),-5.63% (inactive),6.5% (inactive),5.3% (inactive),2.95% (inactive),,,,,,,,,,,
O=C(Cn1ccnc1[N+](=O)[O-])NCCO,2.3% (inactive),-1.8% (inactive),2.6% (inactive),-2.9% (inactive),19.2% (inactive),6.3% (inactive),-0.6% (inactive),-6.85% (inactive),,,,,,,,,,,
CC(=O)Nc1ccc(OCC(O)CNC(C)C)cc1 (stereo unspecified),5.6% (inactive),4.2% (inactive),-0.3% (inactive),-1.9% (inactive),11.1% (inactive),26.9% (inactive),42% (inactive),2.72% (inactive),,,,,,,,,,,
CC1CC(OC(=O)C(O)c2ccccc2)CC(C)(C)N1C (stereo unspecified),2.7% (inactive),3.6% (inactive),10.4% (inactive),2.1% (inactive),9.83% (inactive),17.1% (inactive),0.1% (inactive),-25.4% (inactive),,,,,,,,,,,
CCn1cc(C(=O)O)c(=O)c2cnc(N3CCNCC3)nc21,1.5% (inactive),-23.1% (inactive),0.7% (inactive),-1.8% (inactive),-0.3% (inactive),-4.5% (inactive),-15.1% (inactive),6.84% (inactive),1.01 (inactive),0.76,0.77,,,,,,,,
Nc1ccc(S(=O)(=O)NC(=O)c2ccccc2)cc1,-1.7% (inactive),-10.1% (inactive),-16.9% (inactive),0.6% (inactive),0.2% (inactive),-9.5% (inactive),-14.3% (inactive),-6.69% (inactive),1.62 (inactive),0.9,1.46,,,,,,,,
CN1CCN(CCCN2c3ccccc3Sc3ccc(Cl)cc32)CC1,3.6% (inactive),13% (inactive),47.3% (active),17.2% (inactive),86% (active),137% (active),94.4% (active),5.8% (inactive),1.2 (inactive),0.97,1.16,253 (inactive),0.0105 µM (active),7.43 µM (active),10.5 µM (active),,,,
CCN(CC)C(=O)N1CCN(C)CC1,-1.8% (inactive),-3.6% (inactive),-3.8% (inactive),4.4% (inactive),5.3% (inactive),53.1% (active),-2.05% (inactive),10.8% (inactive),1.18 (inactive),1.2,1.42,,,,,,,,
"Cc1c2oc3c(C)ccc(C(=O)N[C@@H]4C(=O)N[C@H](C(C)C)C(=O)N5CCC[C@H]5C(=O)N(C)CC(=O)N(C)[C@@H](C(C)C)C(=O)O[C@@H]4C)c3nc-2c(C(=O)N[C@@H]2C(=O)N[C@H](C(C)C)C(=O)N3CCC[C@H]3C(=O)N(C)CC(=O)N(C)[C@@H](C(C)C)C(=O)O[C@@H]2C)c(N)c1=O (I: T[dV]P[Sar][NMeV] / II: T[dV]P[Sar][NMeV]; ester I:1-I:C, II:1-II:C; linker I:N-II:N via Actinocin(9to1))",1% (inactive),-75.8% (active),110% (active),1.9% (inactive),37.8% (active),70.6% (active),69.3% (active),-6.87% (inactive),,,,256 (inactive),,,,,,,
CCN1CCCC(OC(=O)C(c2ccccc2)c2ccccc2)C1 (stereo unspecified),133% (active),3.4% (inactive),18.5% (inactive),1.3% (inactive),68.8% (active),71.6% (active),46.5% (inactive),-9.18% (inactive),1.28 (inactive),0.93,1.19,,,,,,,,
Oc1c(Cl)cc(Cl)c(Cl)c1Cc1c(O)c(Cl)cc(Cl)c1Cl,-3.4% (inactive),117% (active),108% (active),17.4% (inactive),124% (active),149% (active),101% (active),-10.3% (inactive),0.64 (inactive),0.83,0.53,211 (inactive),,,,,,,
C[C@]12C=CC(=O)C=C1CC[C@H]1[C@@H]3C[C@@H](O)[C@](O)(C(=O)CO)[C@@]3(C)C[C@H](O)[C@@]12F,-0.5% (inactive),8.2% (inactive),-16.1% (inactive),-3.1% (inactive),11% (inactive),13.3% (inactive),14.8% (inactive),-17.6% (inactive),,,,,,,,,,,
CC1(C)O[C@@H]2C[C@H]3[C@@H]4C[C@H](F)C5=CC(=O)CC[C@]5(C)[C@H]4[C@@H](O)C[C@]3(C)[C@]2(C(=O)CO)O1,6.1% (inactive),0.8% (inactive),-40.9% (inactive),1.2% (inactive),0.1% (inactive),-2.1% (inactive),-16.6% (inactive),8.44% (inactive),,,,,,,,,,,
CCCCNc1ccc(C(=O)OCCN(C)C)cc1,0% (inactive),-26.9% (inactive),9.8% (inactive),0.3% (inactive),18% (inactive),47% (inactive),3.1% (inactive),-7.63% (inactive),1.19 (inactive),1.07,1.27,,,,,,,,
CN(C)CCOC(=O)COc1ccc(Cl)cc1,1.2% (inactive),-0.8% (inactive),-34.4% (inactive),1.2% (inactive),7.1% (inactive),-16% (inactive),-7.4% (inactive),17.7% (inactive),0.89 (inactive),0.98,0.87,,,,,,,,
CCn1cc(C(=O)O)c(=O)c2cnc(N3CCCC3)nc21,-0.4% (inactive),-29.5% (inactive),1.8% (inactive),1.2% (inactive),0% (inactive),11.2% (inactive),-1.2% (inactive),5.15% (inactive),0.88 (inactive),1,0.88,,,,,,,,
CC(=O)N[C@@H](CS)C(=O)O,0.8% (inactive),-18.8% (inactive),18% (inactive),0.7% (inactive),-0.95% (inactive),0.1% (inactive),7.4% (inactive),-17.2% (inactive),,,,,,,,,,,
CC(C)(C)CC(C)(C)c1ccc(O)c(Cc2ccc(Cl)cc2Cl)c1,4.4% (active),99.3% (active),108% (active),117% (active),100% (active),120% (active),102% (active),-15.2% (inactive),0.81 (inactive),1.02,0.82,,,,,,,,
Clc1ccccc1C(c1ccccc1)(c1ccccc1)n1ccnc1,0.9% (inactive),110% (active),73.1% (active),29.1% (active),113% (active),132% (active),101% (active),-6.11% (inactive),1.09 (inactive),1.31,1.43,209 (inactive),,,,23.5 µM (active),inactive,inactive,inactive
CN(C)CCOC(=O)C(c1ccccc1)C1(O)CCCC1 (stereo unspecified),0.2% (inactive),-18% (inactive),-3.4% (inactive),-3.8% (inactive),50.1% (active),20.7% (inactive),31.8% (inactive),-0.0978% (inactive),1.07 (inactive),1.42,1.52,,,,,,,,
C[C@@H]1C[C@H]2[C@@H]3C[C@H](F)C4=CC(=O)C=C[C@]4(C)[C@@]3(F)[C@@H](O)C[C@]2(C)[C@@]1(O)C(=O)CO,2.8% (inactive),-29.3% (inactive),-2.9% (inactive),-2.9% (inactive),4.83% (inactive),-11.5% (inactive),-9.6% (inactive),8.65% (inactive),,,,,,,,,,,
C[C@]12CCC(=O)C=C1C=C[C@@H]1[C@@H]2CC[C@@]2(C)[C@H]1CC[C@@]21CCC(=O)O1,-2.6% (inactive),22.8% (inactive),9% (inactive),3.3% (inactive),33.6% (inactive),60.5% (active),11.5% (inactive),-1.14% (inactive),,,,,,,,,,,
CC(=O)O[C@]1(C(C)=O)CC[C@H]2[C@@H]3C=C(Cl)C4=CC(=O)CC[C@]4(C)[C@H]3CC[C@@]21C,0% (inactive),56.2% (active),22.4% (inactive),1.3% (inactive),52.6% (active),57.1% (active),7.1% (inactive),-12% (inactive),,,,,,,,,,,
CCOC(=O)OC(C)OC(=O)[C@@H]1N2C(=O)[C@@H](NC(=O)[C@H](N)c3ccccc3)[C@H]2SC1(C)C (stereo partly specified),0.3% (inactive),-28.2% (inactive),5.9% (inactive),-3.1% (inactive),-1.7% (inactive),-35.9% (inactive),-10.2% (inactive),-1.65% (inactive),,,,,,,,,,,
C=CC(N)CCC(=O)O (stereo unspecified),1.4% (inactive),-25.5% (inactive),-14.9% (inactive),-0.9% (inactive),10.9% (inactive),-15.3% (inactive),-6.8% (inactive),-0.693% (inactive),,,,,,,,,,,
O=C1C(=O)c2ccccc2C(O)=C1C1CCC(c2ccc(Cl)cc2)CC1 (stereo unspecified),1.1% (inactive),96.3% (active),69.9% (active),1.4% (inactive),97.1% (active),144% (active),99% (active),5.16% (inactive),0.91 (inactive),1.07,0.98,,,,,,,,
